Only some compounds are listed: those with a hit (about 2.3% of all), similar ones and a draw of the others.
ELG1 DNA repair = blocks ELG1-dependent DNA repair in HEK293T cells; HEK293T ELG1-luciferase reporter, luminescence, 16 h; DNA damage induced by 5-fluorouridine; Potency, µM (highest dose often 46.1 µM), inactives show at the highest dose activity change, negative = inhibition, most hits filed as inhibitors; hit rate 2.3% among 330,000; AID 504467; also: potency is read from the fitted curve at half-maximal effect; % is scaled to controls: 0 for no effect and ±100 for the full control effect; nearly all actives have a fitted effect of over 55% in size
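Luminescence from the luciferase reporter, measured 30 min after ONE-Glo reagent at room temperature, was the read-out. Beforehand, 2,000 cells per well were exposed for 16 hr at 37 °C to 5-fluorouridine together with compound or vehicle.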
FUS suppressor = rescues growth of FUS-expressing yeast; hit rate 0.24% among 390,000; Potency, µM (series often up to 76.6 µM), usual class: activators; S. cerevisiae FUS-expressing, growth rescue, OD600, 24 h;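 also: potency is read from the fitted curve at half-maximal effect; plate controls were DMSO vehicle for no effect and reference control for full effect; nearly all actives have a fitted effect of over 55% in size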
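S. cerevisiae expressing FUS from galactose induction served as the toxicity model. Growth after 24hr at 30C, read as absorbance at 600 nm, indicates suppression of toxicity; compounds dosed at several concentrations.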
Giardia kill = Giardia lamblia killing. Giardia lamblia trophozoite viability. activity change, % at 7.66 µM, hits read low. hit rate 0.15% among 340,000; in the data active = activity change below about -80%; inconclusive = between about -30% and that limit;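 also: parasites exposed to compound for two days anaerobically before the ATP read; % is scaled to controls: 0 for no effect and ±100 for the full control effect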
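Luminescent ATP signal served as the viability read-out, measured 15-30 min after adding ATP detection reagent to trophozoites that had been incubated with compounds for 48 hrs at 37 deg C anaerobically at 100 cells/well.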
TRPV1 ag = human TRPV1 agonism | TRPV1-expressing cells, Fluo-8 calcium influx, agonist mode | activation, % at 8.33 µM | hit rate 0.19% among 320,000; in the data active = activation above about 80%; inconclusive = between about 30% and that limit; also: 0% is about no effect
Target sequence (Q8NER1 whole entry, looked up): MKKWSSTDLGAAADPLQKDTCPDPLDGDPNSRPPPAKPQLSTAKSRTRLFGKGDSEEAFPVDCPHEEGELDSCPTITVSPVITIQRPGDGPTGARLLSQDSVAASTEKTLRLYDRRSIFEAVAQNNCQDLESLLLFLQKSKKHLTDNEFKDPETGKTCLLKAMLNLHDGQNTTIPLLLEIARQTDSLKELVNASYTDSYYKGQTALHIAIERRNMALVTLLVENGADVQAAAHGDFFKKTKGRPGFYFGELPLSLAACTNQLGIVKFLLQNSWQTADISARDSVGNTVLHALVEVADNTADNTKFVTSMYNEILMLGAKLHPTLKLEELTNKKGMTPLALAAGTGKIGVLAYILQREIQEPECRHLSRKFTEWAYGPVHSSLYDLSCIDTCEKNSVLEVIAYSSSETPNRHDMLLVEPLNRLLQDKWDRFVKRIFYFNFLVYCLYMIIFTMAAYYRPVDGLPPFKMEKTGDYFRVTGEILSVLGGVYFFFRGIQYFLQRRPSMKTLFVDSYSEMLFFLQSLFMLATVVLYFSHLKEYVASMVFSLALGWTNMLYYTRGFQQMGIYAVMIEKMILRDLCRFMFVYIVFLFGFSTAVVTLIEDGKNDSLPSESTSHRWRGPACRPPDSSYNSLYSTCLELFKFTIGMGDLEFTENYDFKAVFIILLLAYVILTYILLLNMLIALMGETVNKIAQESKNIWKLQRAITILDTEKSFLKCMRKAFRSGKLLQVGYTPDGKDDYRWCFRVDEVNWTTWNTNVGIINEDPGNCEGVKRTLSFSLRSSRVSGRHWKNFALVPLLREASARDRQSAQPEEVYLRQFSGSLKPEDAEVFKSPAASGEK
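Fluo-8 calcium influx in TRPV1-expressing cells, kinetic read (ex 480/em 520 nm). Compound added and read 3 min for agonist activity, followed by capsaicin at EC20 final and 2 min further read for enhancement.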
TRPV1 potentiator = potentiators of human vanilloid receptor 1 (TRPV1). Q8NER1. TRPV1-expressing cells, Fluo-8 calcium influx, capsaicin EC20 potentiation. potentiation, % at 8.33 µM. hit rate 0.02% among 320,000. AID 540277; in the data active = potentiation above about 80%; inconclusive = between about 30% and that limit; also: 0% is about no effect
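TRPV1-expressing cells were cultured overnight at 35.5C and loaded with Fluo-8 calcium dye for 40 to 90 min at room temperature. After a 10 s baseline, compound was added and calcium influx was read kinetically for 3 min (ex 480/em 520 nm).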
An asterisk follows results filed as active; i = inactive; ? = inconclusive; . = no result given. Unless noted, calls follow the shape of the dose curve; as a rule, active = well fitted curve in the direction sought with a large enough effect; inconclusive = small, poorly fitted or top-dose-only effect, or another doubt; inactive = no such curve, though single readings can be large; an effect the other way counts as inactive or inconclusive.

SMILES	ELG1 DNA repair	FUS suppressor	Giardia kill	TRPV1 ag	TRPV1 potentiator
COC(=O)C(Cc1ccc(O)cc1)NC(=O)Cn1cc(C)c(=O)[nH]c1=O (configuration not stated)	.	i	17	.	.
CN(C)c1ccc(/C=C/c2nc3ccccc3c(=O)[nH]2)cc1	?	i	-92*	14	-5
CC(C)CCNC(=O)C1CCN(S(=O)(=O)c2cccc3nsnc23)CC1	.	i	.	.	.
NC(=O)c1ccsc1NC(=O)COC(=O)c1ccc([N+](=O)[O-])o1	10%	i	22	2	-6
COc1ccc(CC(=O)N2CCC(Nc3nc4ccccc4n3Cc3ccc(F)cc3)CC2)cc1	21µM*	i	-4	2	6
COc1ccc(N2CC(C)Cn3c2nc2c3c(=O)n(CCc3ccccc3)c(=O)n2C)cc1 (configuration not stated)	-9%	.	3	-2	-2
Cc1ccc2c(c1)c1c(c(=O)n(-c3cccc(Cl)c3)c(=O)n1CC(=O)N1CCCC1)n2C	.	i	.	.	.
Cc1ccc(CO)cc1Nc1ncnc2onc(-c3ccc(F)cc3)c12	.	i	.	.	.
COc1cc(Br)cc(/C=C/c2ccc3cccc(O)c3n2)c1O	7.3µM*	i	-25	2	5
CC(C)(C)c1cc[n+](C2=C([O-])c3ccccc3C(=O)/C2=N\S(=O)(=O)c2ccccc2)cc1	15µM*	i	?	1	9
COC(=O)c1cccc(S(=O)(=O)N(Cc2ccco2)Cc2cc3ccc(OC)cc3[nH]c2=O)c1	?	i	-18	-1	5
NNC(=O)c1[nH]c2ccc(Br)cc2c1-c1ccccc1	?	?	-6	1	4
FC(F)(F)c1cccc(CN2CCN(c3ncccn3)CC2)c1	.	i	18	.	.
Cc1cccc2nc(-c3cccnc3)c(Nc3ccccc3)n12	18µM*	i	-3	-3	-2
COc1cc(C(=O)NCc2ccncc2)cc(OC)c1OC	?	i	5	4	-2
CCc1nc2ccccc2c(C(=O)OCC(=O)Nc2cccc(S(=O)(=O)NC3=NCCCCC3)c2)c1C	13µM*	?	1	-1	19
COc1ccc(/C=C/c2c(-c3ccc(OC)cc3)sc3ccc(N4CCOCC4)cc23)cc1	?	i	9	5	5
Cc1ccc(N2CCN(S(=O)(=O)N3CCCCC3)CC2)cc1C	-1%	i	4	17	-27
CC(C)CN(CCNC(=O)c1cn(C)c2ccc(S(=O)(=O)N3CCCCCC3)cc2c1=O)CC(C)C	.	i	.	.	.
N=c1c(C(=O)NC2CCCC2)cc2c(=O)n3ccccc3nc2n1Cc1ccccc1	?	i	?	?	-9
CN(C)S(=O)(=O)c1ccc2c(c1)Cc1cc(S(=O)(=O)N(C)C)ccc1-2	2.3µM*	i	31	0	-2
COc1ccc(-c2cn3c4c(sc3n2)CCCC4)cc1	?	i	6	81*	-18
COc1cccc(-n2c(CN3CCN(c4cccc(C)c4)C(C)C3)nc3ccc([N+](=O)[O-])cc3c2=O)c1 (configuration not stated)	12µM*	.	6	-3	-7
NNC(=O)c1[nH]c2ccc(Cl)cc2c1-c1ccccc1	16µM*	i	-7	7	3
CCOC(=O)c1nc(NNC(=O)c2ccc([N+](=O)[O-])cc2)sc1C	16µM*	i	1	2	0
SMILES	ELG1 DNA repair	FUS suppressor	Giardia kill	TRPV1 ag	TRPV1 potentiator
COc1ccc(-c2csc3ncnc(N4CCN(c5cccc(OC)c5)CC4)c23)cc1	6.5µM*	.	29	-5	-44
CCN(CC)S(=O)(=O)c1ccc(N2CCOCC2)c(NC(=O)c2ccccc2)c1	?	i	15	26	-13
CCOC(=O)C1=C(C)N(c2ccc(OC)cc2)C(=O)/C1=C\c1cccs1	21µM*	i	-2	4	23
O=C(CCl)NC(=O)NC12CC3CC(CC(C3)C1)C2	16µM*	.	10	-1	-11
COc1ccc2cc3c(N)nn(C(=O)Cc4ccc(Cl)cc4)c3nc2c1	?	i	2	.	.
O=C(CC1NCCNC1=O)Nc1ccc(F)c(Cl)c1 (configuration not stated)	.	i	.	.	.
COC(=O)CSc1nc2sc3c(c2c(=O)n1-c1ccccc1C)CC(C)(C)OC3	.	i	.	.	.
NC(=S)N/N=C/c1c(O)ccc2ccccc12	13µM*	i	9	-1	19
Cc1ccc(Cn2c(CN(C)Cc3ccccc3)nc3c2c(=O)n(C)c(=O)n3C)cc1	?	i	-6	6	4
O=C(Nc1ccn(C2CCC(CO)O2)c(=O)n1)c1ccccc1 (configuration not stated)	.	i	.	.	.
Cc1ccccc1NC(=O)CSc1nc2ccccc2c(=O)n1C	15µM*	i	32	-1	5
CCCCCCCCN1C(=O)[C@@H](CC(=O)N2CCCC2)C[C@@]2(C(=O)OC)C1=C[C@H](C(C)C)O[C@@H]2C1CC1	.	13µM*	.	.	.
Cc1cccc2nc(-c3ccccc3)nc(N[C@@H](CO)c3ccccc3)c12	9.2µM*	i	5	10	-21
Cc1cccc(-n2nc(C(=O)c3ccco3)cc(-c3nc4ccccc4[nH]3)c2=N)c1	13µM*	i	-20	?	-5
CCOc1ccc(CC(=O)Nc2c(C(=O)c3ccc(F)cc3)oc3ccc(Cl)cc23)cc1OCC	.	i	.	.	.
O=C(O)c1ccccc1C(=O)N1N=C2/C(=C/c3cccc([N+](=O)[O-])c3)CCCC2C1c1cccc([N+](=O)[O-])c1 (configuration not stated)	24%	25µM*	3	1	0
COc1ccc(-c2cc(C(F)(F)F)nc(SCC(=O)NCc3ccco3)n2)cc1OC	23µM*	i	-10	0	-8

Assay outcomes from PubChem.
